Out of some 2,100 compounds screened, about 770 (37%) were called active.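 Rule for the calls: active = by-eye trace score of 1 for enhancers or -1 for inhibitors, so actives lie on both sides (some results past the limit were not filed as active); inactive = score 0, or 3 fluorescent, or 4 baseline rise.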 Some of the results follow.
target: G protein-activated inward rectifier potassium channel 2 (Homo sapiens) + G protein-activated inward rectifier potassium channel 1 (Homo sapiens) (UniProt P48051+P48549); experiment: GIRK1/2 thallium flux modulators, retest, confirmation, cell-based, HEK293 rmGlu8/hGIRK1/2, FluoZin-2 (AID 623911); settings: HEK293 rmGlu8/hGIRK1/2, thallium flux FluoZin-2; actives lie on both sides; glutamate co-added at its EC20 level
Sequence (P48051 whole entry, looked up): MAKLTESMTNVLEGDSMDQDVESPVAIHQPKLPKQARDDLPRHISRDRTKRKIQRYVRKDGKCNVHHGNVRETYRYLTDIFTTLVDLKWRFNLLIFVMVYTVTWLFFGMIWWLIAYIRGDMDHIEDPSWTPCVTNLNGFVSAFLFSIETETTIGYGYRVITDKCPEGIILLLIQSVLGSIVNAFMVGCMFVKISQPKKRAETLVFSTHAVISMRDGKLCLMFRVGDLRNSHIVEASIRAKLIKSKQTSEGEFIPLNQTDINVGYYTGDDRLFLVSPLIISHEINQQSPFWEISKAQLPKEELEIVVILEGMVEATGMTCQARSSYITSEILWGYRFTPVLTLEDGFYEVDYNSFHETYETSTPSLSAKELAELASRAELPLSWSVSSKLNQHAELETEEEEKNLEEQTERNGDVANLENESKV
Sequence (P48549 whole entry, looked up): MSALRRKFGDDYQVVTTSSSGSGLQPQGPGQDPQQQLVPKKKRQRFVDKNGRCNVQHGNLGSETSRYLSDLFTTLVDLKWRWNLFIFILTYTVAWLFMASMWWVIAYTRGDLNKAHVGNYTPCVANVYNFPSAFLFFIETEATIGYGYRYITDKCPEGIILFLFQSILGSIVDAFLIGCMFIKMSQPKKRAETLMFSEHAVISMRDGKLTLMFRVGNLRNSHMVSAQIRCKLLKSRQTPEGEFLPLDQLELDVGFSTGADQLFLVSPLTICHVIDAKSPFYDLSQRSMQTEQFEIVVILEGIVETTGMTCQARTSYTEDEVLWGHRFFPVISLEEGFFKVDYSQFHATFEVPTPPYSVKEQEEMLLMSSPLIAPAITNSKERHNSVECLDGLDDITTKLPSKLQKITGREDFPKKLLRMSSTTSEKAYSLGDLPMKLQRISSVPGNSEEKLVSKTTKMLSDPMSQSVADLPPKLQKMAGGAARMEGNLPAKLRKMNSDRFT

Manual score, inactive:
CCN(CC)S(=O)(=O)c1cccc(-c2n[nH]c(=S)n2/N=C/c2ccc(C(=O)OC)cc2)c1 0
CC(C)NC(=O)c1nc2ccccc2s1 0
CC(=O)Oc1ccc2c(c1)Oc1cc(OC(C)=O)ccc1C21OC(=O)c2ccccc21 3
COCCCNc1c2c3c(cccc3[nH]c1=O)C(=O)c1ccccc1-2 3
CC1(C)CC(=O)C2=C(C1)NC(SCC(=O)Nc1ccccc1)=C(C#N)C2c1ccco1 (centres undefined) 0
N/C(=N\OC(=O)Cc1ccccc1)c1ccc(Br)cc1 0
CN=C(C)C1=C(O)C(C(=O)OC)C(C)(C)CC1=O (centres undefined) 0
CCN(CC)C(=O)CSc1nc2ccccc2c(=O)n1-c1ccccc1OC 0
Cc1ccnc(NC(=S)NC(=O)/C=C/c2ccco2)c1 0
Cc1cccc(S(=O)(=O)Nc2cccc3c2C(=O)c2ccccc2-3)c1 0
O=C(Nc1ccc(Br)cc1)C1CCC(=O)N1Cc1ccccc1Cl (centres undefined) 0
O=C(Nc1cccc(-c2nnc(-c3ccccc3)o2)c1)C1CCCO1 (centres undefined) 0
O=C(CC(O)(C(F)(F)F)C(F)(F)F)Nc1ccc(Cl)c(Cl)c1 0
CCOC(=O)C(C)Oc1ccc2c(CC)cc(=O)oc2c1C (centres undefined) 0
CCCN(CCC)CC(O)Cn1cc(/C=C/C(=O)c2cccs2)c2ccccc21 (centres undefined) 3
CC(C)CCNC(=O)C(C)N(C(=O)Cn1nnc(-c2ccc(F)cc2)n1)C1CCCC1 (centres undefined) 0.5
Cc1ccc2oc(=O)c3cnn(CC(=O)N4CCc5ccccc5C4)c3c2c1 0
O=C(/C=C/c1ccc(Cl)cc1)NC(=S)NN1CCCCC1c1cccnc1 (centres undefined) 0
O=C(Nc1ccc(O)c(-c2nc3ccccc3s2)c1)C1=COCCO1 0
CCCCCc1nnc(NC(=O)Cc2cccs2)s1 0

Manual score, active:
Cc1ccc(/C=N/NC(=S)N2CCOCC2)cc1 1
O=S(=O)(Nc1cc(Cl)ccc1N1CCCCC1)c1cccs1 -1
Cc1ccc(NC(=O)CSC(N)=O)cc1Cl 1
O=C(NC(=S)Nc1ccccc1)c1csnn1 1
CCc1ccc(NC(=S)NNC(=O)c2ccccc2OC(F)F)cc1 1
COc1cccc(CNc2nc3ccccc3n2CCN2CCCCC2)c1OC -1
CCCN(CCC)C(=S)NC(=O)c1ccc(Cl)cc1Cl 1
CCC1(C)Cc2c(sc3[nH]c(=S)n(Cc4ccccc4)c(=O)c23)CO1 (centres undefined) 1
C=CCN(CC=C)C(=S)NC(=O)/C=C/c1ccc(C)cc1 1
